# Laboratory results published in PubChem BioAssay AID686979 (National Center for Advancing Translational Sciences (NCATS), 2013).
# About 50,000 (12%) of roughly 420,000 compounds were called active. Roughly 26% stayed inconclusive and do not appear here. The call rests on the fitted dose curve; in most records, active means well fitted inhibition curve with a large enough effect; inconclusive means small, poorly fitted or top-dose-only effect; inactive means flat fitted curve, though single readings scatter. Shown is part of a subset that was picked to be rich in actives.
# Assay: qHTS for Inhibitors of human tyrosyl-DNA phosphodiesterase 1 (TDP1): qHTS in cells in presence of CPT; further: nearly all actives have a fitted effect of over 55% in size
# Conditions: chicken DT40 Tdp1-/-;hTDP1 cells + 20 nM CPT, ATP luminescence, 48 h; series mostly up to 46.2 µM; activity change, negative = growth inhibition: at the top concentration
# How it was run: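 Chicken DT40 Tdp1-/- cells complemented with human TDP1, 400 cells/well, exposed to compounds plus 20 nM camptothecin for at least 48 h at 37 C; viability read as ATP content by CellTiter-Glo luminescence.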
# On the % scale 0 is the no-effect control and ±100 the full control effect; potency means the concentration at half of the fitted maximal effect.
SMILES,Potency,"activity change, negative = growth inhibition"
CCOP(=O)(OCC)C(NC(=O)c1ccc(OC)cc1)C(Cl)(Cl)Cl (centres undefined),–,-22.4% (inactive)
CCc1ccc(N(CC)C(=O)CCn2cnc3onc(-c4ccc(F)cc4)c3c2=O)cc1,16.4 µM (active),–
Cc1cccc2c3c(ccc12)C1=C(C(=O)C3=O)C(C)CO1 (centres undefined),4.11 µM (active),–
Cc1c(Oc2cc(NN3CCCCC3)c([N+](=O)[O-])cc2[N+](=O)[O-])cccc1[N+](=O)[O-],–,-26.6% (inactive)
CC(C)C(N)C(=O)OCCOCn1cnc2c(=O)[nH]c(N)nc21 (centres undefined),2.06 µM (active),–
CC1CCCN1CCC(C(N)=O)(c1ccccc1)c1ccccc1 (centres undefined),–,-7.87% (inactive)
CCOC(=O)C(O)(c1ccc(N)c(OC)c1)C(F)(F)F (centres undefined),–,1.36% (inactive)
CC=C(C)C(=O)OC1CCN2CC=C(COC(=O)C(O)(C(C)OC)C(C)(C)O)C12 (centres undefined),–,-7.32% (inactive)
Cc1cc2n(n1)C(c1cc(C(C)(C)C)c(O)cc1O)Nc1ccccc1-2 (centres undefined),14.6 µM (active),–
COC(=O)C(c1ccccc1)N1CCCCCC1 (centres undefined),–,-14.3% (inactive)
O=C(O)c1cc[c]([Sb](=[O])([OH])[OH])cc1[N+](=O)[O-],–,-6.27% (inactive)
O=C(CCC(=O)N1C[C@H]2C[C@@H](C1)c1cccc(=O)n1C2)NCc1ccccc1C(F)(F)F,–,-3.15% (inactive)
CC(=O)N1CN2CN(C(C)=O)CC(C(=O)c3ccc(Br)cc3)(C2)C1,–,11.5% (inactive)
Cc1ccc(N2C(=O)NC(=O)C(CCc3ccncc3)(Cc3cccc(Cl)c3Cl)C2=O)cc1 (centres undefined),–,-5.48% (inactive)
C[C@@]1([C@@H](NP(=O)(c2ccccc2)c2ccccc2)c2ccccc2)C[C@H]1CCO,9.2 µM (active),–
CC(Cc1ccccc1)NCCC(c1ccccc1)c1ccccc1 (centres undefined),9.2 µM (active),–
Cc1ccc(Cl)cc1N1CCN(C(=O)C2CCC(CNS(=O)(=O)c3cccs3)CC2)CC1 (centres undefined),20.6 µM (active),–
CCC(=O)OC(Cc1ccccc1)(c1ccccc1)C(C)CN(C)C (centres undefined),–,-3.39% (inactive)
COP(=O)(NS(=O)(=O)c1ccccc1)OC,–,2.59% (inactive)
CC[C@]1(O)C(=O)OCc2c1cc1n(c2=O)Cc2cc3ccccc3nc2-1,0.0168 µM (active),–
Cc1ccc(NC(=O)CN(C)CC(=O)Nc2cccc(F)c2)cc1[N+](=O)[O-],1.84 µM (active),–
COC(=O)C(O)(c1ccc(NC(=O)c2ccco2)c(OC)c1)C(F)(F)F (centres undefined),–,-6.8% (inactive)
Fc1ccc(C(OCCN2CCN(C/C=C\c3ccccc3)CC2)c2ccc(F)cc2)cc1,5.31 µM (active),–
Cc1ccc(OC(=O)N(C)C[C@@H]2OCc3cnnn3CCCC(=O)N([C@H](C)CO)C[C@@H]2C)cc1,–,1.63% (inactive)
CN(C)CCCN=Cc1c(O)n(Cc2ccco2)c(=O)[nH]c1=O,–,-9.19% (inactive)
Cc1ccc(-c2cc(C(=O)N3CCC4(CC3)OCCO4)no2)cc1,–,-14.7% (inactive)

SMILES,Potency,"activity change, negative = growth inhibition"
COC(=O)[C@@H]1C(OC(=O)c2ccccc2)CC2CCC1N2C (some centres undefined),–,-19.5% (inactive)
CC1C2Cn3c(nc4ccccc43)C1N(C)O2 (centres undefined),–,-1.39% (inactive)
O=C(/C=C/c1cccs1)c1cc(Cl)ccc1OC(=O)N1CCOCC1,16.4 µM (active),–
CC12CCC3C(CCC4CC(=O)CCC43C)C1CC(=NO)C2=O (centres undefined),inactive,–
Fc1cccc(F)c1CN1CCN(Cc2c(F)cccc2F)CC1,–,2.75% (inactive)
COc1cc(OC)cc(C2(C#N)CCN(C)CC2)c1,–,-17.9% (inactive)
COc1ccc(Br)cc1CNCCc1cccc(Cl)c1,18.4 µM (active),–
COCCCNC(=O)CC1C[C@H](C(=O)N2CCCCC2)[C@@]2(CCc3ccccc3)c3[nH]c4ccccc4c3CCN2C1=O (some centres undefined),23.1 µM (active),–
c1ccc2sc(N3CCNCC3)nc2c1,–,20.1% (inactive)
CC(=O)C12CC(C)=C(C)CC1CC1C3CCC4=CC(=O)CCC4(C)C3CCC12C (centres undefined),13 µM (active),–
CN1CCN(C(=S)SCC(=O)Nc2ccc(Cl)cc2C(=O)c2ccccc2)CC1,14.6 µM (active),–
O=S(=O)(O)C(F)(F)C(F)(F)C(F)(F)C(F)(F)F,–,13.6% [at 92.5 µM] (inactive)
CCC1(c2ccccc2)C(=O)NC(=O)N(C)C1=O (centres undefined),–,13.2% (inactive)
CN1[C@@H]2CC[C@H]1CC(OC(=O)c1cc(Cl)cc(Cl)c1)C2 (some centres undefined),18.8 µM (active),–
N=c1ccccn1Cc1ccccc1,–,8.77% (inactive)
CNC(=O)O/N=C(\N)Cc1csc2ccc(Cl)cc12,16.4 µM (active),–
O=c1oc2ccccc2c(O)c1C(c1ccccc1O)c1c(O)c2ccccc2oc1=O,–,8.57% [at 9.04 µM] (inactive)
O=C(c1cc(-c2ccncc2)nc2ccccc12)N1CCC2(CC1)OCCO2,–,-29.2% (inactive)
CCOC(=O)C1(c2ccccc2)CCN(CC(O)c2ccc(NC(C)=O)cc2)CC1 (centres undefined),–,11.8% (inactive)
COc1cc2c(cc1OC)[C@@H]1C(=O)c3ccc(O)c(CC=C(C)C)c3OC1CO2 (some centres undefined),–,2.99% (inactive)
CCN1C(=O)NC(=O)C2(CCCC2)C1=O,–,4.76% (inactive)
O=C(COC(=O)Cc1ccccc1)Nc1ccc(F)cc1,–,38.9% (inactive)
Cc1cc(C)c2c(c1)NP(=S)(c1ccccc1)N2 (centres undefined),–,-19.6% (inactive)
COc1ccc(NC(=O)c2cn(CCC#N)nc2-c2ccc([N+](=O)[O-])cc2)cc1,–,0.387% (inactive)
CCC(=NCCCO)c1c(O)n(-c2ccc(OC)cc2)c(=O)[nH]c1=O,–,3.97% (inactive)
CCCCOc1ccc(C(=O)N2CC(=O)Nc3ccc(Br)cc3C2c2ccc(F)cc2)cc1 (centres undefined),23.1 µM (active),–

SMILES,Potency,"activity change, negative = growth inhibition"
O=C(N/N=C/c1c(O)n(Cc2ccccc2)c(=O)[nH]c1=O)c1ccccc1,–,-19.8% (inactive)
CCC(C)n1c(O)c(/C=N/Nc2nc3c(c(=O)n(C)c(=O)n3C)n2C)c(=O)[nH]c1=S (centres undefined),–,-24.8% (inactive)
O=C(Nc1cccc2ccccc12)N1CCC2(CC1)OCCO2,–,1.32% (inactive)
O=C1NC(=O)C(C/C=C/c2ccccc2)C(=O)N1,inactive,–
C[C@@]12CCC3C(CC[C@@H]4CC(O)CC[C@@]34C)C1CCC2O (some centres undefined),–,-0.552% (inactive)
COC(=O)C1=C(c2c(C)noc2C)C[C@@H]2CC[C@H]1N2C(=O)NCc1ccc2c(c1)OCO2,–,-0.834% (inactive)
CN(C)C(=O)Oc1ccc(NC(=O)N2CCOCC2)cc1,–,-0.201% (inactive)
CC(CC(C#N)(c1ccccc1)c1ccccc1)N1CCCCC1 (centres undefined),–,14.4% (inactive)
COC(=O)COc1cc(C)cc2oc(=O)c3c(c12)CCCC3,–,-6.26% (inactive)
Cc1c(C(=O)O)cccc1-n1c(C)cc(/C=C2\C(=O)NC(=O)N(c3ccc4c(c3)OCO4)C2=O)c1C,–,22.5% (inactive)
C=CCN1C(=O)C2(C(C(=O)OCC)=C(N)Oc3c2c(=O)oc2ccccc32)c2ccccc21 (centres undefined),–,-19.5% (inactive)
O=C(O)/C=C/c1ccc2c(c1)OCO2,–,-82.7% (inactive)
COc1ccccc1-n1c(O)c(C=NC2CC2)c(=O)[nH]c1=O,–,-2.73% (inactive)
CCOC(=O)c1c(C)c(C(=O)N2CCC3(CC2)OCCO3)c(C)n1CC,–,-15.2% (inactive)
O=C(CN1CCCC1=O)NCCc1ccccc1,–,2.72% (inactive)
O=C(N/N=C/c1ccc([N+](=O)[O-])o1)c1cc([N+](=O)[O-])cc([N+](=O)[O-])c1O,–,-39.1% (inactive)
O=c1c2ccccc2nc(CBr)n1-c1ccc(Cl)cc1,–,-28.4% (inactive)
O=C1NC(=O)C(CCc2ccccn2)(Cc2cccc(Cl)c2Cl)C(=O)N1c1ccc(Br)cc1 (centres undefined),–,-15% (inactive)
CNP1(NC)=Nc2nn(-c3ccccc3)c(N)c2C(c2ccccc2)=N1,–,-13.9% (inactive)
COc1ccc(NC(=O)N2CCC3(CC2)OCCO3)c(OC)c1,–,6.26% (inactive)
C=CC12CN(C)[C@@H]3C4CO[C@H](C[C@H]41)[C@]1(C(=O)Nc4ccccc41)[C@@H]32 (some centres undefined),–,8.01% (inactive)
COc1ccc(CCn2c(O)c(C=NCCCn3ccnc3)c(=O)[nH]c2=O)cc1OC,–,20.8% (inactive)
O=C1NC(=O)C(Cc2ccccc2)C(=O)N1,–,-5.53% (inactive)
O=c1[nH]c2ccccc2n1C1CCN(C(c2ccccc2)c2nnnn2Cc2ccccc2)CC1 (centres undefined),18.4 µM (active),–
Cc1ccccc1N1C(=O)NC(=O)/C(=C\c2cc(C)n(C)c2C)C1=O,–,-20.2% (inactive)
CC(C)c1ccc(-n2c(O)c(/C=N/N3CCOCC3)c(=O)[nH]c2=S)cc1,–,2.61% (inactive)

SMILES,Potency,"activity change, negative = growth inhibition"
CCOC(=O)[C@]12Cc3cc(OC)ccc3[C@H]1N(C(C)C)C(=O)c1ccccc12,13 µM (active),–
O=C(NC(=S)N1C[C@H]2C[C@H](C1)c1cccc(=O)n1C2)c1ccc(F)cc1,–,5.87% (inactive)
O=C(COC(=O)c1ccccc1)Nc1ccc(Cl)cc1C(=O)c1ccccc1,–,-11% (inactive)
O=C1NC(=O)N(Cc2ccco2)C(=O)/C1=C\c1ccc(-c2ccc(F)cc2)o1,20.6 µM (active),–
O=C1NC(=O)N(Cc2ccco2)C(=O)/C1=C\c1cccn1CCOc1ccccc1,–,-17.9% (inactive)
CCNc1nc2[nH]c(=O)c3c(c2s1)OC(N)=C(C#N)C3c1cccs1 (centres undefined),–,-26.8% (inactive)
O=C(Nc1ccc(Cl)cc1C(=O)c1ccccc1)c1cc(Cl)cc(Cl)c1,–,-9.22% (inactive)
CC(=O)c1c(O)n(C2CCCCCC2)c(=O)[nH]c1=O,18.4 µM (active),–
COC(=O)C1=C(c2cc3ccccc3s2)C[C@@H]2CC[C@H]1N2C(=O)NC(C)C,23.1 µM (active),–
CC(=O)c1ccc(S(=O)(=O)N2CCN(c3nc4c(C)c(C)ccc4cc3C#N)CC2)cc1,7.08 µM (active),–
CC1CCCCN1Cc1cccnc1 (centres undefined),–,-3.72% (inactive)
CC1(C)Cc2c(C#N)c(N3CCNCC3)nc(-c3ccco3)c2CS1,18.4 µM (active),–
CN1CCN(Cc2ccccc2C(F)(F)F)CC1,–,-1.55% (inactive)
COC(=O)C1=C(c2ccccc2)C[C@@H]2CC[C@H]1N2C(=O)NCc1ccco1,–,-25.1% (inactive)
CC(=NC1CCN(Cc2ccccc2)CC1)c1c(O)n(C)c(=O)n(C)c1=O,–,2.92% (inactive)
CNC(=O)Nc1ccc(C(O)(C(=O)OC)C(F)(F)F)cc1 (centres undefined),–,6.05% (inactive)
Cc1ccc(-n2c(O)c(C=NCC3CCCO3)c(=O)[nH]c2=O)c(C)c1 (centres undefined),–,-8.29% (inactive)
CCCCCn1c(=O)c(C(=O)NCc2ccccc2)c(O)c2ccccc21,4.61 µM (active),–
O=c1c2ccccc2nc(/C=C/c2ccc(F)cc2)n1-c1ccccc1O,23.1 µM (active),–
CSc1nc2ccc(C)cc2c(=O)n1-c1cccnc1,–,-17.6% (inactive)
CC(=O)c1c(O)c(C)c(O)c(Cc2c(O)c3c(c(C(=O)/C=C\c4ccccc4)c2O)OC(C)(C)C=C3)c1O,13.3 µM (active),–
CC1CCC(N(C)C2CCN(C)CC2)CC1 (centres undefined),–,-14.5% (inactive)
COc1ccc(N=Cc2c(O)n(C)c(=O)[nH]c2=O)cc1,–,1.34% (inactive)
CC(Cc1ccccc1)NC=O (centres undefined),inactive,–
COC1=C[C@]23CCCN2CCc2cc4c(cc2[C@@H]3[C@@H]1O)OCO4,–,-3.38% [at 9.04 µM] (inactive)
CCOc1ccc(-c2cc(C)[n+](CCN(CC)CC)c(-c3ccc(OCC)cc3)c2)cc1,0.206 µM (active),–
